Counter-ions that a name gives are not always drawn. ± gives the standard deviation of the averaged measurements.
Assays:
[1] = tested on: Saccharomyces cerevisiae BY4741 SeMeCo community; experiment: mean cell size (pixel area) (pixels); higher = larger cells; settings: 10 µM; 24 h; SM minimal medium
How it was run: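 Mean cell pixel area per well was measured in a four-plasmid fluorescent community of Saccharomyces cerevisiae BY4741, where every plasmid complements one auxotrophy and carries a fluorescent marker. Cells from an overnight preculture at OD600 = 1.0 were diluted to OD600 = 0.3 and dispensed at 70 µl into 384-well plates acoustically predosed with drug to a final 10 µM in SM medium. Incubation lasted 24 h, followed by paraformaldehyde fixation, automated confocal imaging and analysis in Harmony. Reported figures are averaged over 3 replicates. Same SeMeCo high-content imaging drug screen: Selleck FDA-approved drugs at 10 µM, 24 h in SM medium, 384-well plates, 3 replicates.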

[2] = tested on: Saccharomyces cerevisiae BY4741 SeMeCo community; experiment: z-score of prototroph abundance vs DMSO median; higher = larger share of this subpopulation than in DMSO controls; settings: 10 µM; 24 h; SM minimal medium; subpopulation (auxotrophy): Prototroph
How it was run: (§1)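 A Saccharomyces cerevisiae BY4741 community carried four plasmids, each restoring one auxotrophy and encoding a distinct fluorescent protein. It was pre-grown overnight to OD600 1.0, diluted to 0.3, and 70 µl was added to 384-well plates acoustically predosed with library drugs (10 µM final), then grown 24 h in minimal SM medium. Cells were paraformaldehyde-fixed and imaged by automated confocal microscopy, with single-auxotroph fluorescent strains setting thresholds and autofluorescence correction. Each subpopulation's abundance was scored as a z-score against the vehicle-well median.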

[3] = tested on: Saccharomyces cerevisiae BY4741 SeMeCo community; experiment: z-score of subpopulation abundance vs DMSO median, subpopulation auxotrophic for M; higher = larger share of this subpopulation than in DMSO controls; settings: 10 µM; 24 h; SM minimal medium; subpopulation (auxotrophy): M
How it was run: as §1

[4] = tested on: Saccharomyces cerevisiae BY4741 SeMeCo community; experiment: z-score of subpopulation abundance vs DMSO median, subpopulation auxotrophic for U; higher = larger share of this subpopulation than in DMSO controls; settings: 10 µM; 24 h; SM minimal medium; subpopulation (auxotrophy): U
How it was run: as §1

[5] = tested on: Saccharomyces cerevisiae BY4741 SeMeCo community; experiment: z-score of subpopulation abundance vs DMSO median, subpopulation auxotrophic for H; higher = larger share of this subpopulation than in DMSO controls; settings: 10 µM; 24 h; SM minimal medium; subpopulation (auxotrophy): H
How it was run: as §1

[6] = tested on: Saccharomyces cerevisiae BY4741 SeMeCo community; experiment: z-score of subpopulation abundance vs DMSO median, subpopulation auxotrophic for LU; higher = larger share of this subpopulation than in DMSO controls; settings: 10 µM; 24 h; SM minimal medium; subpopulation (auxotrophy): LU
How it was run: as §1

[7] = tested on: Saccharomyces cerevisiae BY4741 SeMeCo community; experiment: z-score of subpopulation abundance vs DMSO median, subpopulation auxotrophic for LM; higher = larger share of this subpopulation than in DMSO controls; settings: 10 µM; 24 h; SM minimal medium; subpopulation (auxotrophy): LM
How it was run: as §1

[8] = tested on: Saccharomyces cerevisiae BY4741 SeMeCo community; experiment: z-score of subpopulation abundance vs DMSO median, subpopulation auxotrophic for HM; higher = larger share of this subpopulation than in DMSO controls; settings: 10 µM; 24 h; SM minimal medium; subpopulation (auxotrophy): HM
How it was run: as §1

[9] = tested on: Saccharomyces cerevisiae BY4741 SeMeCo community; experiment: z-score of subpopulation abundance vs DMSO median, subpopulation auxotrophic for HU; higher = larger share of this subpopulation than in DMSO controls; settings: 10 µM; 24 h; SM minimal medium; subpopulation (auxotrophy): HU
How it was run: as §1

[10] = tested on: Saccharomyces cerevisiae BY4741 SeMeCo community; experiment: z-score of subpopulation abundance vs DMSO median, subpopulation auxotrophic for HL; higher = larger share of this subpopulation than in DMSO controls; settings: 10 µM; 24 h; SM minimal medium; subpopulation (auxotrophy): HL
How it was run: as §1

[11] = tested on: Saccharomyces cerevisiae BY4741 SeMeCo community; experiment: z-score of subpopulation abundance vs DMSO median, subpopulation auxotrophic for HLU; higher = larger share of this subpopulation than in DMSO controls; settings: 10 µM; 24 h; SM minimal medium; subpopulation (auxotrophy): HLU
How it was run: as §1

[12] = tested on: Saccharomyces cerevisiae BY4741 SeMeCo community; experiment: z-score of subpopulation abundance vs DMSO median, subpopulation auxotrophic for HLM; higher = larger share of this subpopulation than in DMSO controls; settings: 10 µM; 24 h; SM minimal medium; subpopulation (auxotrophy): HLM
How it was run: as §1

[13] = tested on: Saccharomyces cerevisiae BY4741 SeMeCo community; experiment: z-score of subpopulation abundance vs DMSO median, subpopulation auxotrophic for HUM; higher = larger share of this subpopulation than in DMSO controls; settings: 10 µM; 24 h; SM minimal medium; subpopulation (auxotrophy): HUM
How it was run: as §1

[14] = tested on: Saccharomyces cerevisiae BY4741 SeMeCo community; experiment: z-score of subpopulation abundance vs DMSO median, subpopulation auxotrophic for LUM; higher = larger share of this subpopulation than in DMSO controls; settings: 10 µM; 24 h; SM minimal medium; subpopulation (auxotrophy): LUM
How it was run: as §1

[15] = tested on: Saccharomyces cerevisiae BY4741 SeMeCo community; experiment: z-score of subpopulation abundance vs DMSO median, subpopulation auxotrophic for HLUM; higher = larger share of this subpopulation than in DMSO controls; settings: 10 µM; 24 h; SM minimal medium; subpopulation (auxotrophy): HLUM
How it was run: as §1

[16] = tested on: Saccharomyces cerevisiae BY4741 SeMeCo community; experiment: z-score of subpopulation abundance vs DMSO median, subpopulation auxotrophic for UM; higher = larger share of this subpopulation than in DMSO controls; settings: 10 µM; 24 h; SM minimal medium; subpopulation (auxotrophy): UM
How it was run: as §1

SMILES	mean cell size [1]	z-score of prototroph abundance [2]	z-score of subpopulation abundance [3]	z-score of subpopulation abundance [4]	z-score of subpopulation abundance [5]	z-score of subpopulation abundance [6]	z-score of subpopulation abundance [7]	z-score of subpopulation abundance [8]	z-score of subpopulation abundance [9]	z-score of subpopulation abundance [10]	z-score of subpopulation abundance [11]	z-score of subpopulation abundance [12]	z-score of subpopulation abundance [13]	z-score of subpopulation abundance [14]	z-score of subpopulation abundance [15]	z-score of subpopulation abundance [16]
O=C(CCCN1CC=C(n2c(=O)[nH]c3ccccc32)CC1)c1ccc(F)cc1 [Droperidol]	12.61 ± 0.072	-0.55	0.67	0.1	-0.5	1.58	0.69	0.2	-0.11	0.21	-0.09	0.63	-0.23	0.57	0.59	
O=C1Nc2ccccc2C1=O [Isatin]	12.3 ± 0.17	-0.13	-0.49		0.05	0.53	-0.62	-0.24		-0.64	0.06	-1.17	0.2	-0.31	-0.52	0.51
Cc1cccc(N(C)C(=S)Oc2ccc3ccccc3c2)c1 [Tolnaftate]	12.3 ± 0.27		-0.22	-0.32	-1.13	-0.35	-0.04	-0.59	-0.22	-0.75	-0.38	-0.75	-0.16	-0.11		-0.08
O=C(O)c1cn(-c2ccc(F)cc2)c2cc(N3CCNCC3)c(F)cc2c1=O [Sarafloxacin HCl]	12.2 ± 0.18		-0.64		-0.42	-0.05		-0.52	0.4	-0.42	-0.35	-0.84	0.61		-0.29	0.84
CC1=C(C(=O)OCCN(Cc2ccccc2)c2ccccc2)C(c2cccc([N+](=O)[O-])c2)C(P2(=O)OCC(C)(C)CO2)=C(C)N1 (stereo unspecified) [Efonidipine]	12.6 ± 0.14	-1.56	0.03	0.34	1.79	1.04	2.26	1.87			1.2	1.02	1.54	2.5	1.4	
COc1ccc(C(Cl)=C(c2ccc(OC)cc2)c2ccc(OC)cc2)cc1 [Chlorotrianisene]	12.6 ± 0.13	-0.67	1.26		1.21	0.41	1.34		0.01		1.95	3.27	0.82	0.76	1.18	0.15
CC[C@H]1OC(=O)[C@H](C)[C@@H](O[C@H]2C[C@@](C)(OC)[C@@H](O)[C@H](C)O2)[C@H](C)[C@@H](O[C@@H]2O[C@H](C)C[C@H](N(C)C)[C@H]2O)[C@](C)(O)C[C@@H](C)CN(C)[C@H](C)[C@@H](O)[C@]1(C)O [Azithromycin Dihydrate]	12.5 ± 0.38	-0.48	0.58	-0.03	0.7	-0.14	-0.45		-0.53		-0.73	0.07	0.97	-0.75		0.16
CC[C@@]1(O)C(=O)OCc2c1cc1n(c2=O)Cc2cc3cc(O)ccc3nc2-1 [(S)-10-Hydroxycamptothecin]	12.41 ± 0.077	0.14	0.87	-1.66	0.82	-0.98	1.48	0.81	-1.09	0.62	0.14	0.07	-0.24		-0.28	-0.98
Nc1ccc(S(=O)(=O)Nc2nccs2)cc1 [Sulfathiazole]	12.4 ± 0.21	0.17	-0.25	0.9	-1.09	0.15	-0.24	-0.53			0.27	-0.42	0.33	0.11	-0.19	1.04
Cc1ccc(Cl)c(Nc2ccccc2C(=O)O)c1Cl [Meclofenamate Sodium]	12.7 ± 0.19	1.11	0.25	-0.1	-0.35	-0.57	-0.57	-0.47	-0.21	-0.49	-0.7	-0.85	-0.63	-0.74		-0.07
COC(=O)C1=C(C)NC(C)=C(C(=O)OCC(C)C)C1c1ccccc1[N+](=O)[O-] (stereo unspecified) [Nisoldipine]	12.2 ± 0.14	-0.75	0.83	-0.48	0.84	-0.62		0.97	0.04	0.67	0.34	0.45	1.07	0.88	1.09	0.03
CN1C(C(=O)Nc2ccccn2)=C(O)c2sc(Cl)cc2S1(=O)=O [Lornoxicam]		-0.29	-0.04	0.67	-0.26	-0.21	-0.22	-0.77	0.59	-0.56	-0.19	0.08	-0.27	0.46	-0.1	0.21
CCCN1C[C@H](C)[C@@H](O)[C@](C)(O)[C@@H](CC)OC(=O)[C@H](C)[C@@H](O[C@H]2C[C@@](C)(OC)[C@@H](O)[C@H](C)O2)[C@H](C)[C@@H](O[C@@H]2O[C@H](C)C[C@H](N(C)C)[C@H]2O)[C@](C)(O)C[C@H]1C [Gamithromycin]	12.3 ± 0.13	-0.29	-0.59	-0.04		-0.16	0.13	0.24	-0.26	0.97	0.75	-0.18	0.28	-0.04		-0.02
CCC(C)C1OC2(CCC1C)CC1CC(CC=C(C)C(OC3CC(OC)C(OC4CC(OC)C(O)C(C)O4)C(C)O3)C(C)C=CC=C3COC4C(O)C(C)=CC(C(=O)O1)C34O)O2 (stereo unspecified) [Ivermectin]		-1.61	-0.12	0.12	1.41	-0.12	0.26	1.17	1.39	0.26	2.13	0.72	2.99	1.28	0.72	1.13
O=C(O)c1cc(O)c2c(c1)[C@H]([C@H]1c3cc(C(=O)O)cc(O)c3C(=O)c3c(O[C@@H]4O[C@H](CO)[C@@H](O)[C@H](O)[C@H]4O)cccc31)c1cccc(O[C@@H]3O[C@H](CO)[C@@H](O)[C@H](O)[C@H]3O)c1C2=O [Sennoside A]	12.57 ± 0.12		-1.76	0.7	0	0.29	-0.8	-1.46	0.33	0.29	-0.71	-1.24	-0.7		-1.25	-0.14

From the supplement of paper PMC8975748
